# PubChem BioAssay (EPA / NIEHS)
# Active and inactive are the calls of the source. How the source made its calls, unless noted: active means hit-call score of the fitted dose curve at least 0.9, where 1 is the maximum; inactive means score below 0.9.
# Tests used:
# [1] = CCTE_Deisenroth_H295R-HTRF_384WELL_ESTRADIOL: CCTE's H295R-HTRF Assay Evaluation of Estradiol Concentration, Deisenroth Lab (AID 2284361); conditions: actives raise or lower the signal
# How it was run: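 H295R cells exposed 48 h to chemicals at 0.001 - 100 uM final (nine points, triplicate); estradiol in conditioned medium measured by HTRF immunoassay, fitted bidirectionally versus DMSO. Viability by CellTiter-Glo on same plates.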
# [2] = CCTE_Deisenroth_H295R-HTRF_384WELL_TESTOSTERONE: CCTE's H295R-HTRF Assay Evaluation of Testosterone Concentration, Deisenroth Lab (AID 2284373); conditions: actives raise or lower the signal
# How it was run: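 Secreted testosterone was quantified by HTRF immunoassay of medium from human adrenocortical H295R cells after 48 h chemical exposure at 0.001–100 uM final. Gain or loss was fitted against DMSO. ATP-based viability was read on matched wells, five experimental replicates.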
# [3] = CCTE_Deisenroth_H295R-HTRF_384WELL_CTOX: Cytotoxicity Assessment in CCTE's H295R-HTRF Assay, Deisenroth Lab (AID 2284380; active means hit-call score of the fitted dose curve at least 0.9, where 1 is the maximum)
# How it was run: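 H295R adrenocortical carcinoma cells plated 24 h, then exposed 48 h to nine-point series 0.001–100 uM final, triplicate, n=5. ATP measured by CellTiter-Glo 2.0 luminescence on same plates after medium collection; loss versus DMSO.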
# [4] = system: TTR (gene 7276); test: CCTE_GLTED_hTTR_0.125uM: CCTE's human Transthyretin (hTTR) Inhibition Assay, with 0.125uM TTR, Great Lakes Toxicology and Ecology Division (GLTED) Lab (AID 2284431);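 further: hits lower the fluorescence signal relative to DMSO baseline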
# How it was run: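 Cell-free displacement of ANSA probe from 0.125uM TTR after 2 h incubation with chemical. Fluorescence read at 380 nm excitation/475 nm emission; loss of signal relative to DMSO indicates T4-site displacement.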
structure (smiles),measurement,setting,value
CC(C1CC1)C(O)(Cn1cncn1)c1ccc(Cl)cc1 (stereo unspecified),outcome,[1],inactive
same,outcome,[2],inactive
same,outcome,[3],inactive
Cc1cc(C2CC2)nc(Nc2ccccc2)n1,AC50,[4],14.8 µM (active)
C[Si](Cn1cncn1)(c1ccc(F)cc1)c1ccc(F)cc1,AC50,[1],968 nM (active)
same,outcome,[2],inactive
same,outcome,[3],inactive
CCOP(=S)(OCC)OC(Cl)C(Cl)(Cl)Cl (stereo unspecified),AC50,[4],33.2 µM (active)
CC1(C(=O)Nc2ccc(O)c(Cl)c2Cl)CCCCC1,AC50,[4],7.98 µM (active)
CCCCOC(=O)c1ccccc1C(=O)O,AC50,[1],54900 nM (active)
same,outcome,[2],inactive
same,outcome,[3],inactive
CCC(CC)Nc1c([N+](=O)[O-])cc(C)c(C)c1[N+](=O)[O-],AC50,[4],0.448 µM (active)
CCCOCC(=Nc1ccc(Cl)cc1C(F)(F)F)n1ccnc1,AC50,[1],270 nM (active)
same,AC50,[2],414 nM (active)
same,outcome,[3],inactive
same,AC50,[4],3.56 µM (active)
CCCSP(=O)(OCC)Oc1ccc(Br)cc1Cl (stereo unspecified),AC50,[4],3.6 µM (active)
Nc1c(Cl)cc([N+](=O)[O-])cc1Cl,AC50,[4],0.176 µM (active)
COc1cccc(C(=O)NN(C(=O)c2cc(C)cc(C)c2)C(C)(C)C)c1C,AC50,[4],20.6 µM (active)
O=[N+]([O-])c1cc(C(F)(F)F)c(Cl)c([N+](=O)[O-])c1Nc1ncc(C(F)(F)F)cc1Cl,AC50,[4],0.0665 µM (active)
